Assay results taken from the supplement of paper PMC11537057.
Structures can show the parent of a compound that is named as a salt. ± gives the standard deviation of the averaged measurements. The full ranking holds about 1,700 compounds; the median of “cell number in HSV-1-infected wells relative to infected DMSO wells (H2B-RFP signal)” is about 100, and the highest 2% start at about 140. Many of the other results were omitted from the sample, so the highest values are more common in it than they were.

The molecules below were run on A549 infected with HSV-1 (assay: cell number in HSV-1-infected wells relative to infected DMSO wells (H2B-RFP signal); higher = more surviving cells (uninfected or antiviral-protected wells give about 200%; low = toxicity)). Settings: 10 µM; 48 h; MOI: 0.1.
Experimental: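 Selleck FDA-approved library (L1300) screened in duplicate at 10 µM on A549 H2B-mRuby cells in 384-well plates, infected with HSV-1 strain 17 YFP-ICP4 at MOI 0.1 one hour before drug addition. Imaged after 2 days at 37°C. Cell growth (H2B-RFP) and infection (ICP4-YFP) are expressed as % of DMSO-treated wells. Hits: growth >90% and infection <20% of DMSO.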
With `Clc1ccc2c(c1)CCc1cccnc1C2=C1CCNCC1` [Desloratadine] the “cell number in HSV-1-infected wells” value was 116 ± 6.4%. With `C[C@H](CCC(=O)O)[C@H]1CC[C@H]2[C@@H]3C(=O)C[C@@H]4CC(=O)CC[C@]4(C)[C@H]3CC(=O)[C@]12C` [Dehydrocholic acid] the “cell number in HSV-1-infected wells” value was 89.8 ± 1.7%. For `COc1cc2c(cc1Cc1cccc(Cl)c1F)c(=O)c(C(=O)O)cn2[C@H](CO)C(C)C` [Elvitegravir (GS-9137, JTK-303)], the “cell number in HSV-1-infected wells” value was 105 ± 10%. `CCCc1ncc(C[n+]2ccccc2C)c(N)n1` [Amprolium HCl] was tested, and the “cell number in HSV-1-infected wells” value was 105 ± 10%. `CC[C@H](C)[C@H](NC(=O)[C@@H]1CCCN1C(=O)CNC(=O)[C@H](Cc1ccccc1)NC(=O)[C@H](CC(N)=O)NC(=O)[C@H](CC(N)=O)NC(=O)[C@H](CO)NC(=O)[C@H](CO)NC(=O)[C@H](Cc1c[nH]cn1)NC(=O)[C@@H](NC(=O)[C@H](CC(C)C)NC(=O)[C@H](Cc1ccccc1)NC(=O)[C@H](CC(N)=O)NC(=O)[C@H](C)NC(=O)[C@H](CC(C)C)NC(=O)[C@H](CCCNC(=N)N)NC(=O)[C@H](CCC(N)=O)NC(=O)[C@@H](NC(=O)[C@H](C)NC(=O)[C@@H]1CSSC[C@H](NC(=O)[C@@H](N)CCCCN)C(=O)N[C@@H](CC(N)=O)C(=O)N[C@@H]([C@@H](C)O)C(=O)N[C@@H](C)C(=O)N[C@@H]([C@@H](C)O)C(=O)N1)[C@@H](C)O)C(C)C)C(=O)N[C@@H](CC(C)C)C(=O)N1CCC[C@H]1C(=O)N1CCC[C@H]1C(=O)N[C@H](C(=O)N[C@@H](CC(N)=O)C(=O)N[C@H](C(=O)NCC(=O)N[C@@H](CO)C(=O)N[C@@H](CC(N)=O)C(=O)N[C@H](C(=O)N[C@@H](Cc1ccc(O)cc1)C(N)=O)[C@@H](C)O)C(C)C)[C@@H](C)O` [Pramlintide Acetate] was tested, and the “cell number in HSV-1-infected wells” value was 134 ± 20%. For `CC(C)[C@H](N)C(=O)OCC(CO)OCn1cnc2c(=O)[nH]c(N)nc21` (some centres undefined) [Valganciclovir HCl], the “cell number in HSV-1-infected wells” value was 207 ± 2.2%. In the case of `O=C(O)c1cccc(-c2noc(-c3ccccc3F)n2)c1` [Ataluren (PTC124)], the “cell number in HSV-1-infected wells” value is reported as 116 ± 9.6%. With `CN(C)CCOC(c1ccc(Cl)cc1)c1ccccn1` (centres undefined) [CarbinoxaMine Maleate] the “cell number in HSV-1-infected wells” value was 148 ± 27%. For `CN(C)CCC(c1ccc(Cl)cc1)c1ccccn1` (centres undefined) [Chlorpheniramine Maleate], the “cell number in HSV-1-infected wells” value was 94.3 ± 16%. For `CN(C)CCOC(c1ccccc1)c1ccccc1` [Diphenhydramine HCl], the “cell number in HSV-1-infected wells” value was 102 ± 25%. `CC1(C)S[C@@H]2[C@H](NC(=O)[C@H](C(=O)O)c3ccsc3)C(=O)N2[C@H]1C(=O)O` [Ticarcillin sodium] was tested, and the “cell number in HSV-1-infected wells” value was 95.4 ± 22%. `CC(C)(C)c1cc(C(C)(C)C)c(NC(=O)c2c[nH]c3ccccc3c2=O)cc1O` [Ivacaftor (VX-770)] was tested, and the “cell number in HSV-1-infected wells” value was 64.8 ± 7%. For `Cc1ccc(C(=O)N(CCCN)[C@@H](c2nc3cc(Cl)ccc3c(=O)n2Cc2ccccc2)C(C)C)cc1`, the “cell number in HSV-1-infected wells” value was 12.9 ± 5.4%. In the case of `Nc1c(CC(=O)O)cccc1C(=O)c1ccccc1` [Amfenac Sodium Monohydrate], the “cell number in HSV-1-infected wells” value is reported as 115 ± 14%. With `Cc1ccc(Cl)c(Nc2ccccc2C(=O)O)c1Cl` [Meclofenamate Sodium] the “cell number in HSV-1-infected wells” value was 156 ± 21%. For `Cc1c(Cl)cccc1Nc1ccccc1C(=O)O` [Tolfenamic Acid], the “cell number in HSV-1-infected wells” value was 120 ± 2%. `Cc1cccc(Nc2ccccc2C(=O)O)c1C` [Mefenamic Acid] was tested, and the “cell number in HSV-1-infected wells” value was 94.2 ± 6%. For `O=C(c1ccc(F)c(F)c1Nc1ccc(I)cc1F)N1CC(O)([C@@H]2CCCCN2)C1` [Cobimetinib (GDC-0973, RG7420)], the “cell number in HSV-1-infected wells” value was 32.6 ± 21%. For `CC(=O)c1cc2c(o1)C(=O)c1ccccc1C2=O` [Napabucasin], the “cell number in HSV-1-infected wells” value was 27.4 ± 21%. For `CCOc1cc(N)c(Cl)cc1C(=O)NCC1CN(Cc2ccc(F)cc2)CCO1` (centres undefined) [Mosapride], the “cell number in HSV-1-infected wells” value was 92.8 ± 14%. With `CCOc1cc(N)c(Cl)cc1C(=O)NCC1CN(Cc2ccc(F)cc2)CCO1` (centres undefined) [Mosapride Citrate] the “cell number in HSV-1-infected wells” value was 89.7 ± 13%. With `Cc1cccc(C)c1N(CC(=O)Nc1ccc(-c2ncon2)cc1)C(=O)C1CCS(=O)(=O)CC1` [Amenamevir] the “cell number in HSV-1-infected wells” value was 214 ± 5.9%. `O=C1CC[C@@H](C(=O)N2CSC[C@H]2C(=O)O)N1` [Pidotimod] was tested, and the “cell number in HSV-1-infected wells” value was 82.1 ± 7.1%. For `CCOc1ccc(Cc2cc([C@]34OC[C@](CO)(O3)[C@@H](O)[C@H](O)[C@H]4O)ccc2Cl)cc1` [Ertugliflozin], the “cell number in HSV-1-infected wells” value was 116 ± 8.7%. For `O=C([O-])c1ccccc1.[Na+]` [Sodium benzoate], the “cell number in HSV-1-infected wells” value was 83.2 ± 14%. With `COC(=O)N(C)c1c(N)nc(-c2nn(Cc3ccccc3F)c3ncccc23)nc1N` [Riociguat (BAY 63-2521)] the “cell number in HSV-1-infected wells” value was 108 ± 15%. With `CCN1CCC[C@H]1CNC(=O)c1cc(S(N)(=O)=O)ccc1OC` [Levosulpiride] the “cell number in HSV-1-infected wells” value was 94.939 ± 0.086%. In the case of `Cc1c(F)cc(C(=O)NC2CC2)cc1-c1ccc(C(=O)NCC(C)(C)C)cn1`, the “cell number in HSV-1-infected wells” value is reported as 145 ± 44%. `N[C@@H](CCC(=O)O)C(=O)[O-].[Na+]` [L-Glutamic acid monosodium salt] was tested, and the “cell number in HSV-1-infected wells” value was 94.5 ± 4.2%. In the case of `CC(C)CCCCC(=O)N[C@@H](CCN)C(=O)N[C@H](C(=O)N[C@@H](CCN)C(=O)N[C@H]1CCNC(=O)[C@H]([C@@H](C)O)NC(=O)[C@H](CCN)NC(=O)[C@H](CCN)NC(=O)[C@H](CC(C)C)NC(=O)[C@@H](Cc2ccccc2)NC(=O)[C@H](CCN)NC1=O)[C@@H](C)O` [Polymyxin B sulphate], the “cell number in HSV-1-infected wells” value is reported as 132 ± 31%. In the case of `COCC(=O)Nc1c(I)c(C(=O)NCC(O)CO)c(I)c(C(=O)N(C)CC(O)CO)c1I` (centres undefined) [Iopromide], the “cell number in HSV-1-infected wells” value is reported as 111 ± 26%. In the case of `O=C(NCC(O)CO)c1c(I)c(C(=O)NCC(O)CO)c(I)c(N(CCO)C(=O)CO)c1I` (centres undefined) [Ioversol], the “cell number in HSV-1-infected wells” value is reported as 146 ± 6.8%. In the case of `CC(=O)N(CC(O)CN(C(C)=O)c1c(I)c(C(=O)NCC(O)CO)c(I)c(C(=O)NCC(O)CO)c1I)c1c(I)c(C(=O)NCC(O)CO)c(I)c(C(=O)NCC(O)CO)c1I` (centres undefined) [Iodixanol], the “cell number in HSV-1-infected wells” value is reported as 79.6 ± 3%. In the case of `CC(=O)Oc1ccc(C(c2ccc(OC(C)=O)cc2)c2ccccn2)cc1` [Bisacodyl], the “cell number in HSV-1-infected wells” value is reported as 87.8 ± 16%. In the case of `CC[C@H](C)[C@@H]1NC(=O)[C@H](CCCNC(=N)N)NC(=O)[C@H](CC(=O)O)NC(=O)[C@H](CCSC)NC(=O)[C@H](CCCNC(=N)N)NC(=O)CNC(=O)CNC(=O)[C@H](Cc2ccccc2)NC(=O)[C@@H](NC(=O)[C@H](CO)NC(=O)[C@H](CO)NC(=O)[C@H](CCCNC(=N)N)NC(=O)[C@H](CCCNC(=N)N)NC(=O)[C@H](CC(C)C)NC(=O)[C@@H](N)CO)CSSC[C@@H](C(=O)N[C@@H](CC(N)=O)C(=O)N[C@@H](CO)C(=O)N[C@@H](Cc2ccccc2)C(=O)N[C@@H](CCCNC(=N)N)C(=O)N[C@@H](Cc2ccc(O)cc2)C(=O)O)NC(=O)CNC(=O)[C@H](CC(C)C)NC(=O)CNC(=O)[C@H](CO)NC(=O)[C@H](CCC(N)=O)NC(=O)[C@H](C)NC(=O)CNC1=O` [Carperitide Acetate], the “cell number in HSV-1-infected wells” value is reported as 131 ± 1.4%. In the case of `O=C(O)CCCC[C@@H]1CCSS1` (racemic) [Thioctic acid], the “cell number in HSV-1-infected wells” value is reported as 134 ± 60%. For `CC1(C)NC(=O)N(c2ccc([N+](=O)[O-])c(C(F)(F)F)c2)C1=O` [Nilutamide], the “cell number in HSV-1-infected wells” value was 150 ± 36%. In the case of `CNC(=O)c1ccc(N2C(=S)N(c3ccc(C#N)c(C(F)(F)F)c3)C(=O)C2(C)C)cc1F` [Enzalutamide (MDV3100)], the “cell number in HSV-1-infected wells” value is reported as 95.9 ± 2.1%. For `CC(C)C(=O)Nc1ccc([N+](=O)[O-])c(C(F)(F)F)c1` [Flutamide], the “cell number in HSV-1-infected wells” value was 110 ± 2.2%. In the case of `OC1CC2CCC(C1)N2` (centres undefined) [Nortropine Hydrochloride], the “cell number in HSV-1-infected wells” value is reported as 105 ± 10%. In the case of `COC(=O)C1=C(C)NC(C)=C(C(=O)OC2CCCN(Cc3ccccc3)C2)C1c1cccc([N+](=O)[O-])c1` (centres undefined) [Benidipine HCl], the “cell number in HSV-1-infected wells” value is reported as 85.5 ± 9.3%. For `CCC[C@@H]1C[C@@H](C(=O)N[C@@H]([C@H]2O[C@H](SC)[C@H](O)[C@@H](O)[C@H]2O)[C@H](C)Cl)N(C)C1` [Clindamycin], the “cell number in HSV-1-infected wells” value was 88 ± 4%. With `CCC[C@@H]1C[C@@H](C(=O)N[C@@H]([C@H]2O[C@H](SC)[C@H](O)[C@@H](O)[C@H]2O)[C@@H](C)O)N(C)C1` [Lincomycin Hydrochloride Monohydrate] the “cell number in HSV-1-infected wells” value was 150 ± 39%. For `CCC[C@@H]1C[C@@H](C(=O)N[C@@H]([C@H]2O[C@H](SC)[C@H](O)[C@@H](O)[C@H]2O)[C@H](C)Cl)N(C)C1` [Clindamycin HCl], the “cell number in HSV-1-infected wells” value was 99.4 ± 5.8%. With `CCC[C@@H]1C[C@@H](C(=O)N[C@@H]([C@H]2O[C@H](SC)[C@H](OP(=O)(O)O)[C@@H](O)[C@H]2O)[C@H](C)Cl)N(C)C1` [Clindamycin Phosphate] the “cell number in HSV-1-infected wells” value was 101 ± 12%. For `CCC[C@@H]1C[C@@H](C(=O)N[C@@H]([C@H]2O[C@H](SC)[C@H](O)[C@@H](O)[C@H]2O)[C@@H](C)O)N(C)C1` [Lincomycin HCl], the “cell number in HSV-1-infected wells” value was 133 ± 16%. In the case of `CCOc1cc2ncc(C#N)c(Nc3ccc(OCc4ccccn4)c(Cl)c3)c2cc1NC(=O)/C=C/CN(C)C` [Neratinib (HKI-272)], the “cell number in HSV-1-infected wells” value is reported as 63.62 ± 0.22%. With `CC(C)(Oc1ccc(Cl)cc1)C(=O)OCCOC(=O)c1cccnc1` [Etofibrate] the “cell number in HSV-1-infected wells” value was 129 ± 12%. `OCc1cc([C@@H](O)CNCCCCCCOCCOCc2c(Cl)cccc2Cl)ccc1O` [Vilanterol Trifenate] was tested, and the “cell number in HSV-1-infected wells” value was 25.9 ± 8.8%. For `N[C@@H](Cc1ccc(N(CCCl)CCCl)cc1)C(=O)O` [Melphalan], the “cell number in HSV-1-infected wells” value was 72.2 ± 27%. For `CCOc1ccccc1OCCN[C@H](C)Cc1ccc(OC)c(S(N)(=O)=O)c1` [Tamsulosin hydrochloride], the “cell number in HSV-1-infected wells” value was 132 ± 8.6%. `Cc1ccc2c(c1)[C@]13CCCC[C@@H]1[C@H](C2)N(C)CC3` [Dimemorfan phosphate] was tested, and the “cell number in HSV-1-infected wells” value was 127 ± 24%. In the case of `COc1ccc2c(c1)[C@]13CCCC[C@@H]1[C@H](C2)N(C)CC3` [Dextromethorphan hydrobromide hydrate], the “cell number in HSV-1-infected wells” value is reported as 146 ± 7.2%. For `C=C1/C(=C\C=C2/CCC[C@]3(C)[C@@H]([C@H](C)/C=C/[C@H](C)C(C)C)CC[C@@H]23)C[C@@H](O)C[C@@H]1O` [Doxercalciferol], the “cell number in HSV-1-infected wells” value was 100 ± 23%.
